In assay [1] the test system is Human papillomavirus type 1a protein E7 (residues 44-93). In words: HPV1a E7 fragment binders on microarrays, primary screen, biochemical, small-molecule microarray, residues 44-93, 635 nm fluorescence (AID 1108).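 Further: E7 fragment applied at 1 µg/mL in TBST for 1 h at 4 C; score combines spot fluorescence with its signal to noise ratio.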 The note with it: small-molecule microarray binding, fluorescence 635 nm; higher = more signal.
Assay [2] can be described thus: modulators of HCV replicon luciferase signal, primary screen, HCV replication inhibitor project, Huh7 cells, luciferase reporter (AID 1109).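 Further: huh7 hepatoma cells harbouring a luciferase neomycin HCV replicon reporter; luciferase luminescence as measure of HCV replicon replication; test concentration not given here.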 As to conditions: 48 h, higher = more signal. (In general: A replicon is a self-replicating genome or part of one, used to study replication in cells.)
Assay [3] concerns the target Left-right determination factor 2 (Homo sapiens) (UniProt O00292). As to the kind of experiment: LEFTY2 binders on small-molecule microarrays, primary screen, biochemical, small-molecule microarray, 635 nm fluorescence scan (AID 1110). As to conditions: LEFTY2 binding, higher = more signal.
Assay [4] deals with Calmodulin-1 (Homo sapiens) (UniProt P0DP23). As to the kind of experiment: CALM1 binders on microarrays, EGTA buffer, profiling panel, biochemical, small-molecule microarray, Cy5-labelled CALM1 (AID 1111).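 Further: labelled calmodulin applied in Tris saline Tween buffer holding calcium plus EGTA and DTT.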 As to conditions: Cy5-CALM1 binding fluorescence, higher = more signal.
Assay [5] shares this target. As to the kind of experiment: calcium-bound CALM1 binders on microarrays, profiling panel, artefact control for SMM control-protein annotation, biochemical, small-molecule microarray, Cy5-labelled CALM1, plus calcium (AID 1112).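 Further: score merges spot fluorescence with signal to noise from triplicate slides.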 The note with it: Cy5-CALM1 binding fluorescence, higher = more signal.
Assay [6] in a line: small-molecule microarray binders of probe aWnt5a, primary screen, biochemical, biotinylated probe, 635/667 nm fluorescence (AID 1113).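 Further: score merges 667 nm fluorescence intensity with signal-to-noise per printed feature.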 The note with it: higher = more signal.
Assay [7] can be described thus: small-molecule microarray binders of probe aShh, primary screen, biochemical, biotinylated probe, 635/667 nm fluorescence (AID 1114).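 Further: probe is biotin-labelled aShh protein from a stem cell growth factor screen; measures binding of labelled protein to compounds printed on the slide; score merges feature fluorescence at 667 nm with signal-to-noise.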 As to conditions: higher = more signal.
Assay [8] in a line: small-molecule microarray binders of probe aNog, primary screen, biochemical, biotinylated probe, 635/667 nm fluorescence (AID 1115).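 Further: probe is biotinylated aNog protein used at 0.15 µg/mL for 1 h at 4 C; z-score combines 667 nm fluorescence of each spot with its signal to noise.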 The note with it: higher = more signal.
The target of assay [9] is Torsin-1A-interacting protein 1 (Homo sapiens) (UniProt Q5JTV8). As to the kind of experiment: LAP1 binders from COS7 cell lysate, primary screen, small-molecule microarray, 635/667 nm fluorescence (AID 1116). As to conditions: COS7-hLAP1 lysate binding, 635 nm fluorescence, higher = more signal.
Assay [10] addresses Alpha-bungarotoxin (Bungarus multicinctus) (UniProt P60615). As to the kind of experiment: alpha-bungarotoxin binders on microarray, profiling panel, artefact control for SMM control protein annotation, biochemical, small-molecule microarray, Alexa647 label, 635/667 nm fluorescence (AID 1117). The note with it: alpha-BTX-A647 binding fluorescence, higher = more signal.

Alpha-bungarotoxin (Bungarus multicinctus), sequence (P60615 whole entry, looked up): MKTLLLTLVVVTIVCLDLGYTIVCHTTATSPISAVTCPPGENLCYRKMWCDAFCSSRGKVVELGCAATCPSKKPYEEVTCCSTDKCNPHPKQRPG
Torsin-1A-interacting protein 1 (Homo sapiens), sequence (Q5JTV8 whole entry, looked up): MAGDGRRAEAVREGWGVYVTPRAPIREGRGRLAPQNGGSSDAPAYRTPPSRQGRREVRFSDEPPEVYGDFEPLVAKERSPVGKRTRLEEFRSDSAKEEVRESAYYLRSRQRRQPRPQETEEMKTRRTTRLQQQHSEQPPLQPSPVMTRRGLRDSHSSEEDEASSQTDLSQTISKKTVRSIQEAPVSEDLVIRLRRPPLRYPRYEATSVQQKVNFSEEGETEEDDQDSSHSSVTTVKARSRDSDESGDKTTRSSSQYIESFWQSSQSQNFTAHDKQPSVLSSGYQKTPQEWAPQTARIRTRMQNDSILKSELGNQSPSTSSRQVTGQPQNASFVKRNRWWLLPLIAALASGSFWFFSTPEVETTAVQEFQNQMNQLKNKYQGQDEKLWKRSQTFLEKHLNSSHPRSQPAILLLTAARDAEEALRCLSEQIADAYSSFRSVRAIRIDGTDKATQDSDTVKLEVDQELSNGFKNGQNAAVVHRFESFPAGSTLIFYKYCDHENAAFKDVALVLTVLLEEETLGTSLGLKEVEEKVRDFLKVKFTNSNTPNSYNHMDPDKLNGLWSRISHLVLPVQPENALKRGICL
Left-right determination factor 2 (Homo sapiens), sequence (O00292 whole entry, looked up): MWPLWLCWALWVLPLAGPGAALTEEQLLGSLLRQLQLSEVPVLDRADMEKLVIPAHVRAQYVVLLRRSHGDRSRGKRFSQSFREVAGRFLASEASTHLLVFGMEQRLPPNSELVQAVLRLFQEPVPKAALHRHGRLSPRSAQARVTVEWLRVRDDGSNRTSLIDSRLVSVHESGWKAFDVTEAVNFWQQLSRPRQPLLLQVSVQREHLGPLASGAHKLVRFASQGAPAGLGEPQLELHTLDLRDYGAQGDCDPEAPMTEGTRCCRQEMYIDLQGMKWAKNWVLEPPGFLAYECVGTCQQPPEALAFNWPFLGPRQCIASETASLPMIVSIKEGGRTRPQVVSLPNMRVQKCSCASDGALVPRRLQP

Take `COc1cc2c(cc1OC)CN(C(=O)[C@@H]1[C@H]3C(=O)O[C@H](c4ccccc4)[C@H](c4ccccc4)N3[C@H](c3ccccc3OCCO)[C@@]13C(=O)Nc1ccc(C#CCCO)cc13)CC2`: the composite z-score is 1.35 in [1]; 0.268 in [3]; 1.16 in assay [4]; 0.104 in [5]; -0.133 in assay [6]; 0.292 in [7]. Also, the composite z-score stood at 1.16 in assay [8], 2.22 in assay [9] and 1.49 in assay [10]. Also, in assay [2], the z-score is -2.36.
Consider `C=C[C@@H](COC(=O)OC(C)(C)C)N(Cc1ccc(OC)cc1)S(=O)(=O)c1ccc(Br)cc1`, for which the composite z-score in [1] was 1.28; in assay [3], 0.537; in assay [4] it was -0.042; in assay [5], -0.439; in assay [6] it was -0.0977; in [7], 0.0121. For the same compound, the composite z-score in [8] was -0.326; in assay [9] it was 0.173; in [10], 0.268. In addition, in assay [2], the z-score is -0.987.
`COCCOC(=O)N1C(=O)[C@@]2(c3cc(C#CCNC(N)=O)ccc31)[C@H](C(=O)Nc1nc3ccccc3s1)[C@H]1C(=O)O[C@H](c3ccccc3)[C@H](c3ccccc3)N1[C@@H]2c1ccc(OCCO)cc1`: the composite z-score is 1.26 in assay [1]; 0.825 in assay [3]; 1.37 in [4]; 0.662 in [5]; 0.003 in [6]; -0.382 in assay [7]. Moreover, the composite z-score in assay [8] was -0.229; in [9], 0.415; in assay [10], 1.24. Also, the z-score in assay [2] is -1.08.
On to `COC(=O)[C@@]1(Cc2ccc(OC)cc2)[C@@H]2C(=CC(=O)[C@H]2CC(=O)C(=O)N2CCCC2)CN1C(=O)c1ccccc1`, for which the composite z-score was -0.514 in assay [1]; -0.505 in assay [3]; 0.946 in [4]; 0.713 in assay [5]; 0.368 in assay [6]; 1.06 in assay [7]. Further, the results for the composite z-score in assay [8], in assay [9] and in assay [10] were 1.04, 0.674 and 0.15, respectively. This compound returned a z-score in [2] of -1.88.
Take `C=C(CCCC)/C(=C/C[C@@H](OC(=O)c1ccncc1)c1ccc(OCCO)cc1)c1cc(C(=O)OC)ccc1OC`: the composite z-score in [1] is 1.41; in assay [3], -0.0304; in [4], 0.168; in assay [5] it was -0.959; in assay [6], -0.166; in assay [7] it was -0.138. Also, the figures for the composite z-score in assay [8], in [9] and in assay [10] were -0.144, 0.883 and 0.311, respectively. This compound showed a z-score in assay [2] of -1.91.
In the case of `COCC(=C=CC[C@@H](O)c1cccc(OCCO)c1)C[C@@H](O)c1ccccn1`, the composite z-score is -0.768 in [1]; 0.493 in assay [3]; -0.301 in [4]; -0.0023 in assay [5]; -0.0459 in assay [6]; -0.221 in [7]. In addition, the composite z-score is -0.388 in assay [8], 1.15 in assay [9] and 0.216 in assay [10]. The z-score in assay [2] is 0.0065.
Take `O=C(c1ccccc1)N1Cc2ccccc2C[C@@]2(COC(c3ccc(OCCCO)cc3)=N2)C1=O`: the composite z-score is 1.4 in [1]; 0.252 in [3]; 1.32 in [4]; 0.566 in assay [5]; -0.0512 in assay [6]; 0.184 in assay [7]. For the same compound, the composite z-score in [8] is -0.486; in assay [9] it was 1.31; in assay [10] it was 1.83. The z-score in [2] is -1.25.
As for `CC1CC/C=C\[C@H]2OC34C=CCN(C(C)(C)C)C(=O)[C@H]3N(CCO)C(=O)[C@@H]4C2C(=O)O1` (stereo not given in full), the composite z-score in [1] is -0.432; in assay [3], -1.66; in [4], -1.34; in assay [5], -0.746; in [6], -0.224; in assay [7], -0.372. Further, the composite z-score in assay [8] is 0.489; in [9], -1.25; in assay [10], -0.153. Moreover, the z-score in assay [2] is -0.106.
As to `CC(C)[Si]1(C(C)C)O[C@@H](c2ccccc2)c2cc(-c3ccc(-c4ccc(Cl)c(Cl)c4)o3)nc(-c3ccccc3)c21`, the composite z-score in assay [1] was -0.342; in [3], -0.115; in [4], 0.487; in [5] it was 0.0017; in assay [6], -0.137; in assay [7] it was -0.138. In addition, the composite z-score in assay [8] was 0.15; in assay [9], -0.101; in assay [10] it was 0.575. Besides, the z-score in assay [2] is -1.55.
Regarding `COC(=O)c1c(CC[C@@H](CO)NC(=O)NCCn2cc(C3(O)CCCC3)nn2)oc(C(C)=O)c1C(=O)OC`, the composite z-score is -0.0133 in assay [1]; -0.0138 in assay [3]; -0.19 in assay [4]; -0.732 in [5]; -0.169 in [6]; -0.195 in [7]. The composite z-score in [8] was -0.158; in assay [9] it was 0.331; in assay [10], 0.139. The z-score in assay [2] was -0.674.
`CCCCCN1CC=CC23O[C@@H]4/C=C\CCC(C)OC(=O)C4[C@H]2C(=O)N(C(C)CO)[C@@H]3C1=O` (stereo not given in full): the composite z-score in assay [1] is 0.67; in assay [3], -0.441; in assay [4] it was -0.213; in [5], -1.04; in assay [6], -0.175; in assay [7], -0.282. In addition, the composite z-score in [8] was -0.17; in assay [9], -0.537; in assay [10] it was -0.453. In addition, the z-score in [2] was -0.862.
As for `CN(C)CCCCCCNC(=O)[C@H]1C[C@H]2C(=O)N[C@@H](CCCCN)C(=O)N2[C@H]1c1cccc(OCCO)c1`, the composite z-score in assay [1] came out at 1.56; in assay [3], 1.71; in [4], 1.99; in [5], 1.16; in assay [6], 1.06; in assay [7], 2.92. Also, the values for the composite z-score in [8], in [9] and in assay [10] were 3.26, 4.54 and 2.52, respectively. The z-score in [2] was 0.386.
`CC(C)(C)OC(=O)CC[C@]1(C(=O)N2CCOCC2)N=C(c2ccc(OCCCO)cc2)O[C@H]1c1ccccc1N=[N+]=[N-]`: the composite z-score was 1.05 in [1]; 0.119 in assay [3]; 0.981 in assay [4]; 0.0644 in assay [5]; -0.0125 in assay [6]; 0.308 in assay [7]. In addition, the composite z-score turned out to be 1.37 in assay [8], 2.43 in assay [9] and 1.23 in assay [10]. This compound returned a z-score in assay [2] of 2.2.
On to `O=C1O[C@@H](c2ccccc2)[C@@H](c2ccccc2)N2[C@@H](c3ccccc3OCCO)[C@]3(C(=O)Nc4ccc(C#CC5=CCCCC5)cc43)[C@@H](C(=O)N3CCCCCCC3)[C@H]12`, for which the composite z-score in assay [1] was determined as 1.52; in assay [3] it was 1.74; in assay [4], 3.02; in assay [5], 1.72; in assay [6], 1.4; in assay [7] it was 3.21. Besides, the figures for the composite z-score in assay [8], in assay [9] and in [10] were 3.35, 5.37 and 3.65, respectively. Besides, the z-score in assay [2] was -3.29.
As for `COC(=O)[C@@]1(Cc2ccc(OC)cc2)[C@H]2c3cc(C(=O)N4CCCC4)n(CCN4CNCC4=O)c3C[C@H]2CN1C(=O)c1ccccc1`, the composite z-score in assay [1] is 0.218; in assay [3], -0.0543; in assay [4], 1.14; in assay [5], 0.751; in assay [6], 1.19; in assay [7], 2.77. Moreover, the composite z-score in assay [8] was 2.43; in assay [9] it was 1.11; in assay [10], -0.169. The compound also returned a z-score in assay [2] of -0.0994.
Turning to `COCCOC(=O)N1C(=O)[C@@]2(c3cc(C#Cc4ccc(OC)cc4)ccc31)[C@H](c1ccc(O)cc1)N1[C@H](c3ccccc3)[C@H](c3ccccc3)OC(=O)[C@H]1[C@@H]2C(=O)N1CCc2cc(OC)c(OC)cc2C1`, the composite z-score in assay [1] was 1.32; in assay [3], 0.471; in [4] it was 1.74; in assay [5], 0.141; in [6] it was 0.0017; in [7] it was -0.301. Moreover, the composite z-score in assay [8] came to 0.27; in assay [9], 0.796; in [10], 0.317. Moreover, in assay [2], the z-score was -0.296.
Regarding `CCOC(=O)[C@H]1C/C=C/C[C@H](C(=O)OCC)C(=O)O[C@H]2[C@@H](OC)O[C@H](CO)[C@@H](OC(=O)c3c(OC)cccc3OC)[C@@H]2OC1=O`, the composite z-score in assay [1] is -0.908; in [3], 0.204; in assay [4], 0.34; in [5], 0.208; in assay [6] it was -0.126; in assay [7] it was 0.244. Moreover, the composite z-score in assay [8] amounted to 0.65; in assay [9], 0.11; in assay [10], 1.1. In assay [2], this compound returned a z-score of -3.32.

The record behind these values is PubChem BioAssay.
